In PubChem BioAssay (NCATS):
Several values for one entry are separate records, joined by “and”; a condition that tells them apart may be missing. Equal values may be shown once. Inconclusive results are not listed. Entries that show only a call come without a potency. Some structures have more than one record in an assay (separate samples or runs), and their calls can disagree. Activity calls are given as the source filed them. Calls follow the shape of the dose curve; as a rule, active = well fitted curve in the direction sought with a large enough effect; inconclusive = small, poorly fitted or top-dose-only effect, or another doubt; inactive = no such curve, though single readings can be large; an effect the other way counts as inactive or inconclusive. Peptide text beside a SMILES is read from it.

What was measured:
[1] = NS1 protein of Zika virus - qHTS assay to identify small molecule inhibitors in human HEK 293 cells (AID 1347053); also: nearly all actives have a fitted effect of over 55% in size; also: potency is read from the fitted curve at half-maximal effect
How it was run: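 In this cell-based screen, HEK 293 cultures received compound for one hour before Zika MR766 at MOI = 0.5. NS1 was quantified 24 hours later by TR-FRET, normalized to virus-free wells and infected wells.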

[2] = qHTS of pediatric cancer cell lines to identify multiple opportunities for drug repurposing: Primary screen for TC32 cells (AID 1347089); also: nearly all actives have a fitted effect of over 60% in size
How it was run: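 qHTS, TC32, 48 h drug treatment, CellTiter-Glo luminescence as a proxy for metabolically active cells; primary top concentration 46 µM (MIPE 11-pt, NPC 8-pt); confirmatory 11-pt.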

[3] = qHTS of pediatric cancer cell lines to identify multiple opportunities for drug repurposing: Primary screen for SJ-GBM2 cells (AID 1347091); also: potency is read from the fitted curve at half-maximal effect
How it was run: (§1)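 Eight- or eleven-point concentration series, 48 h treatment at 37 degrees C in growth media; readout CellTiter-Glo luminescence. Potency and efficacy were taken from the concentration-response curves.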

[4] = qHTS of pediatric cancer cell lines to identify multiple opportunities for drug repurposing: Primary screen for SK-N-MC cells (AID 1347093); also: potency is read from the fitted curve at half-maximal effect
How it was run: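 Metabolically active cells were quantified by ATP-dependent luminescence (CellTiter-Glo, 15 min at room temperature) following 48 h treatment. Cells had been plated at 500-1,000 per well and settled for 5 h beforehand.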

[5] = qHTS of pediatric cancer cell lines to identify multiple opportunities for drug repurposing: Primary screen for BT-37 cells (AID 1347094); also: potency is read from the fitted curve at half-maximal effect
How it was run: (§2)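 Phenotypic viability qHTS, 48 h compound exposure, CellTiter-Glo luminescence read-out; multi-concentration dosing so that potency and efficacy derive directly from the primary screen's curves.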

[6] = qHTS of pediatric cancer cell lines to identify multiple opportunities for drug repurposing: Primary screen for NB-EBc1 cells (AID 1347095); also: potency is read from the fitted curve at half-maximal effect
How it was run: as §2

[7] = qHTS of pediatric cancer cell lines to identify multiple opportunities for drug repurposing: Primary screen for U-2 OS cells (AID 1347096); also: nearly all actives have a fitted effect of over 50% in size
How it was run: (§3)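 Cells (500-1,000/well) in growth media were settled 5 h at 37 degrees C, then given compounds for 48 h. Viability was read as CellTiter-Glo luminescence. Primary runs used MIPE at 11 points (0.78 nM-46 µM) and NPC at 8 points (0.59 nM-46 µM); follow-ups used 11 points.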

[8] = qHTS of pediatric cancer cell lines to identify multiple opportunities for drug repurposing: Primary screen for Saos-2 cells (AID 1347097); also: nearly all actives have a fitted effect of over 40% in size; also: potency is read from the fitted curve at half-maximal effect
How it was run: as §2

[9] = qHTS of pediatric cancer cell lines to identify multiple opportunities for drug repurposing: Primary screen for LAN-5 cells (AID 1347100)
How it was run: as §3

[10] = qHTS of pediatric cancer cell lines to identify multiple opportunities for drug repurposing: Primary screen for DAOY cells (AID 1347090); also: nearly all actives have a fitted effect of over 55% in size; also: potency is read from the fitted curve at half-maximal effect
How it was run: as §1

[11] = qHTS of pediatric cancer cell lines to identify multiple opportunities for drug repurposing: Primary screen for A673 cells (AID 1347092); also: nearly all actives have a fitted effect of over 45% in size; also: potency is read from the fitted curve at half-maximal effect
How it was run: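 Luminescence from CellTiter-Glo, taken after 15 min at room temperature, served as the proxy for metabolically active cells following 48 h treatment. Both potency and efficacy were taken from curves fitted to the titration data.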

[12] = qHTS of pediatric cancer cell lines to identify multiple opportunities for drug repurposing: Primary screen for SK-N-SH cells (AID 1347098); also: nearly all actives have a fitted effect of over 65% in size; also: potency is read from the fitted curve at half-maximal effect
How it was run: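 Cells (500-1,000/well) rested 5 h, then received compounds for 48 h; metabolically active cells were measured by CellTiter-Glo luminescence. Final concentrations spanned up to 46 µM (MIPE, 11-point) or 0.59 nM-46 µM (NPC, 8-point) in primary screens, 11-point in follow-ups.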

[13] = qHTS of pediatric cancer cell lines to identify multiple opportunities for drug repurposing: Primary screen for NB1643 cells (AID 1347099); also: nearly all actives have a fitted effect of over 50% in size; also: potency is read from the fitted curve at half-maximal effect
How it was run: as §2

| Compound | Potency [1] | Potency [2] | Potency [3] | Potency [4] | Potency [5] | Potency [6] | Potency [7] | Potency [8] | Potency [9] | Potency [10] | Potency [11] | Potency [12] | Potency [13] |
| --- | --- | --- | --- | --- | --- | --- | --- | --- | --- | --- | --- | --- | --- |
| COC(=O)C1=C(C)NC(C)=C(C(=O)OC(C)C)C1c1cccc2nonc12 (stereo not drawn) | inactive | inactive | inactive | 2.64 µM (active) | inactive | inactive | inactive | inactive | inactive | – | – | – | – |
| Clc1ccc(C(Cn2ccnc2)OCc2c(Cl)cccc2Cl)c(Cl)c1 (stereo not drawn) | inactive and 14.8 µM (active) | – | inactive | – | – | – | inactive | – | – | inactive | 21.1 µM (active) and 18.7 µM (active) | inactive | – |
| Cc1c(C(=O)NN2CCCCC2)nn(-c2ccc(Cl)cc2Cl)c1-c1ccc(Cl)cc1 | 18.7 µM (active) | – | 13.2 µM (active) | 21.1 µM (active) and 7.43 µM (active) | 3.85 µM (active) | – | inactive | – | – | inactive | – | 27.3 µM (active) and 30.4 µM (active) | – |
| O=C1CCc2ccc(OCCCCN3CCN(c4cccc(Cl)c4Cl)CC3)cc2N1 | – | inactive | 18.8 µM (active) | inactive | inactive | – | inactive | – | – | inactive | – | inactive | inactive |
| Cc1cc2cc3c(C)cc(=O)oc3c(C)c2o1 | inactive | – | inactive | – | inactive | inactive | inactive | inactive | inactive | – | – | – | – |
| CCCCCCCCOc1ccccc1C(=O)Nc1ccc(C(=O)OCC[N+](C)(CC)CC)cc1 | inactive | – | – | – | – | inactive | – | 29.6 µM (active) | inactive | – | – | – | – |
| CCCCc1ccc2nc(NC(=O)OC)[nH]c2c1 | 1.32 µM (active) and inactive | – | 1 nM (active) and 106 nM (active) | 5.3 nM (active) and 26.6 nM (active) | 43.2 nM (active) and 61.7 nM (active) | 1 nM (active) and 106 nM (active) | – | 9.3 nM (active) and 29.9 nM (active) | – | 0.0266 µM (active) | 9.3 nM (active) and 21.1 nM (active) | – | inactive |
| O=C(O)c1cccc(-c2noc(-c3ccccc3F)n2)c1 | inactive | – | inactive | – | – | – | – | inactive | inactive | inactive | – | inactive | – |
| C[C@]12CCC(=O)C=C1CC[C@@H]1[C@H]2[C@@H](O)C[C@@]2(C)[C@H]1CC[C@]2(O)C(=O)CO | inactive | – | inactive | inactive | inactive | – | – | inactive | inactive | inactive | 18.7 µM (active) | – | – |
| CN(C)c1ccc(O)c2c1C[C@H]1C[C@H]3[C@H](N(C)C)C(=O)C(C(N)=O)=C(O)[C@@]3(O)C(=O)C1=C2O | inactive | inactive | – | – | – | inactive | – | inactive | – | inactive | – | inactive | inactive |
| O=C(OC1C[C@H]2CC[C@@H](C1)[N+]21CCCC1)C(O)(c1ccccc1)c1ccccc1 (stereo partly drawn) | inactive | – | – | 14.8 µM (active) | inactive | inactive | – | inactive | inactive | inactive | inactive | – | 10.5 µM (active) |
| CC1(C)CCC(C)(C)c2cc(NC(=O)c3ccc(C(=O)O)cc3)ccc21 | inactive | inactive | inactive | 1.87 µM (active) | inactive | – | – | – | – | – | – | inactive | – |
| Cc1ccc(S(=O)(=O)NC(=O)NN2CC3CCCC3C2)cc1 (stereo not drawn) | inactive | – | inactive | inactive | inactive | inactive | inactive | 7.5 µM (active) and 18.7 µM (active) | – | inactive | – | inactive | inactive |
| CC(C)c1ccc2oc3nc(N)c(C(=O)O)cc3c(=O)c2c1 | inactive | – | inactive | inactive | inactive | inactive | inactive | inactive | inactive | inactive | inactive | inactive | inactive |
| O=P(O)(O)C(O)(Cn1ccnc1)P(=O)(O)O | – | – | inactive | inactive | inactive | inactive | inactive | inactive | – | inactive | inactive | inactive | inactive |
| CC1Cc2ccccc2N1NC(=O)c1ccc(Cl)c(S(N)(=O)=O)c1 (stereo not drawn) | inactive | – | – | inactive | inactive | – | – | inactive | inactive | inactive | – | inactive | inactive |
| COC(=O)[C@H](Cc1ccccc1)NC(=O)[C@@H](N)CC(=O)O (H-Asp-Phe-OMe) | inactive | – | inactive | inactive | inactive | inactive | inactive | inactive | inactive | inactive | inactive | inactive | inactive |
